# Compound activity from PubChem.
# A selection: hits, their analogues and other compounds. The true share with any hit is near 3.2%.
# TMEM16A act = TMEM16A chloride channel activators or potentiators, primary screen, cell-based, HTS; Anoctamin-1 (Mus musculus), Q8BHY3; HEK293 TMEM16A/YFP-H148Q/I152L, iodide quench fluorescence; stronger effect = lower value; B-score at 10 µM; 0.3% of 340,000 active;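 active = fluorescence-ratio B-score plate-corrected deviation score at least 3 library SD below zero, with starting fluorescence score within 5 deviations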;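 note: channel opened by trigger with iodide after compound preincubation; score built on the fluorescence ratio of max minus min over baseline; more negative score means more quench and so TMEM16A activation or potentiation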
# ANO1 block = TMEM16A chloride channel inhibitors, primary screen, cell-based, HTS; Anoctamin-1 (Mus musculus), Q8BHY3; HEK293 TMEM16A/YFP iodide influx fluorescence, ionomycin; normalized B-score (activity score, 25-100; higher = stronger inhibition) at 10 µM; 1.2% of 310,000 active;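 active = ratio plate-corrected score three or more library SD toward inhibition, starting fluorescence score within five deviations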;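 note: score derived from kinetic fluorescence span divided by baseline fluorescence per well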
# Rce1 inhib = yeast Rce1p protease inhibitors, primary screen, biochemical, fluorescence, cell-free homogeneous; CAAX prenyl protease 2 (Saccharomyces cerevisiae (strain ATCC 204508 / S288c)), Q03530; yeast membranes, quenched prenylated peptide cleavage fluorescence; calls only; 0.27% of 290,000 active;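 active = fall in fluorescence gain of 50% or more versus controls, with final raw signal at or below 3038400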
# CHT block = inhibitors of human choline transporter CHT. High affinity choline transporter 1 (Homo sapiens), Q9GZV3. CHT-expressing cells, membrane potential dye, choline response; stronger effect = lower value. B-score at 10 µM. 0.86% of 310,000 active. AID 488975, 2010;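 active = B-score over 3 SD under the library average, and starting fluorescence ratio not unusually high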;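 note: choline stimulus applied at its EC90 after an EC20 pre-addition; B-score computed on integrated fluorescence ratio after choline addition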
# Target sequence (Q9GZV3 whole entry, looked up): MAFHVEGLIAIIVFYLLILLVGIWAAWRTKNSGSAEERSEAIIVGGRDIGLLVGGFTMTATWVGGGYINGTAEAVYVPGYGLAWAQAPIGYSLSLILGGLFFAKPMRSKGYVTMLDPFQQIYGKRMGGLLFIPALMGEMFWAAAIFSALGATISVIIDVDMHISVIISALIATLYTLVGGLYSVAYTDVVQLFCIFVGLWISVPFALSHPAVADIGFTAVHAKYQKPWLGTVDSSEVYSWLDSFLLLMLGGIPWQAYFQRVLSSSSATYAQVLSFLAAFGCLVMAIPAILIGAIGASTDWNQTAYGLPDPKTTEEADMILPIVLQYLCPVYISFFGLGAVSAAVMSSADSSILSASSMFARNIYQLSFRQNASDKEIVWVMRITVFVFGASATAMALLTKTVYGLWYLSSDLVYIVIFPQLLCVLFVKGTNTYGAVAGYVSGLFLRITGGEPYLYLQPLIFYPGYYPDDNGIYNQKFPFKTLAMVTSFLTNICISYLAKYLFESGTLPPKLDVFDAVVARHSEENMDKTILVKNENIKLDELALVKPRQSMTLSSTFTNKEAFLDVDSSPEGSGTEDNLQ
# Kir21 inh = inhibitors of mouse Kir2.1 inward-rectifier potassium channel; B-score at 10 µM; 0.85% of 310,000 active; Inward rectifier potassium channel 2 (Mus musculus), P35561; HEK293-Kir2.1, FluxOR thallium flux fluorescence; stronger effect = lower value;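 active = fluorescence ratio B-score at or below minus 3 SD of library scores, with starting-brightness B-score within 2 SD, cut at about -4.2 in these data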;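 note: channel flux triggered by added potassium and thallium sulfate stimulus; B-score of peak minus minimum fluorescence over baseline after thallium stimulus; more negative B-score means stronger Kir2.1 block with less thallium influx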
# CHT PAM = CHT positive allosteric modulators, primary screen, cell-based, membrane potential dye, choline EC20; CHT-expressing cells; stronger effect = higher value; LV-AA mutant CHT in HEK293 cells; B-score at 10 µM; 0.49% of 310,000 active;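 active = initial fluorescence not abnormally high and integrated response B-score, plate-corrected, over 3 SD above library mean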
# Hits are given with their value; 0 = inactive; - = no result shown; + = active, no number; ! = not confirmed by another sample.
SMILES,TMEM16A act,ANO1 block,Rce1 inhib,CHT block,Kir21 inh,CHT PAM
Cc1nc(N2CCN(Cc3ccccc3)CC2)c(C#N)c2c1COC(C)(C)C2,0,0,0,0,-7.5,0
O=[N+]([O-])c1c(NCCO)cc(N2CCCCC2)c2nonc12,0,0,-,0,0,0
COc1ccc2nc(NCc3ccccc3)[nH]c2c1,0,0,0,0,-5.3,0
COc1cc(C)ccc1OCCOCCOc1c(C)cc(C)cc1Br,0,100,0,0,0,0
COCCCNc1nc2ccccc2nc1NS(=O)(=O)c1cccc(C)c1,0,0,0,0,0,0
COc1ccc(C2=CC(=O)C[C@H](c3ccc(F)cc3)C2)cc1F,-6.6,-,-,-,-,-
CCCCCCCCCC[n+]1cccc2c3ccccc3ccc21,0,-,0,-,-9.1,-
CCOCCCN(C)C1CCN(C(=O)c2oc3ccccc3c2NC(=O)COc2ccc(F)cc2)CC1,0,0,0,-7.2,0,0
CC(C)Nc1ccc(Nc2ccnc3cc4ccccc4cc23)cc1,0,0,0,0,-6.4,0
COc1ccc(C(C)=O)cc1CSc1nnc(Nc2ccccc2C)s1,0,0,0,0,-4.3,0
Clc1cccc(Cl)c1C[n+]1cccc2ccccc21,0,0,0,0,0,0
OCC1(CCc2ccccc2)CCN(Cc2cc(Cl)ccc2O)CC1,0,0,0,0,-4.8,0
CCN(c1ccccc1)S(=O)(=O)c1cc([N+](=O)[O-])ccc1N,0,0,0,0,-6.98,0
CC1CCCC(C)N1C(=O)COC(=O)c1cc(F)c(F)cc1Cl (stereo not drawn),0,-,-,-,-,-
COc1cccc(OCCCN2CCN(S(=O)(=O)c3ccc(NC(C)=O)cc3)CC2)c1,0,0,0,0,0,0
Cc1ccccc1OCC(=O)Nc1ccccc1N1CCOCC1,0,0,0,0,-7.9,0
O=C(c1ccc(Oc2ccc([N+](=O)[O-])cc2)cc1)N1CCCCCC1,0,25,0,0,0,0
Fc1cccc(NC(=S)NCCc2ccccc2)c1,0,0,-,0,0,0
COc1cccc(N2C(=O)Nc3ccc(Br)cc3C2(O)C(=O)NCCN(C)C)c1 (stereo not drawn),0,0,0,0,0,0
CCCCCn1c(=N)n(CC(O)COc2ccccc2OC)c2ccccc21 (stereo not drawn),0,0,0,0,-4.3!,0
CCc1ccc(NC(=O)CSc2nc3ncc(Br)cc3[nH]2)cc1,0,0,0,0,0,0
O=C1CSC(c2cn(-c3ccccc3)nc2-c2cccs2)N1Cc1ccccc1 (stereo not drawn),-,0,0,0,0,0
COc1cc2[nH]c(C(=O)N3CCc4ccccc43)cc2c(OC)c1OC,0,0,0,0,0,0
CCOC(=O)Nc1ccc(C(=O)c2ccncc2)cc1,0,0,0,0,0,0
OC(CNCc1ccccc1)Cn1ccc2ccccc21 (stereo not drawn),0,0,0,0,-5.2,0
SMILES,TMEM16A act,ANO1 block,Rce1 inhib,CHT block,Kir21 inh,CHT PAM
COc1ccc(NC(=O)C(=O)NNC(=O)c2cccs2)cc1,0,0,0,0,0,0
CC(C)(C)C1CCC(C(=O)OCC(=O)c2ccc[nH]2)CC1 (stereo not drawn),0,0,0,0,-5.3,0
C=CCn1c(SCc2ccc(C(=O)Nc3nccs3)cc2)nnc1-c1ccc(C)c(Cl)c1,0,25,0,0,0,0
Cc1cc(C)nc(/N=C(\N)Nc2ccc(OCc3ccccc3)cc2)n1,-7.78,100,0,0,0,0
O=S(=O)(c1ccc(F)cc1)c1snnc1-c1ccccc1,0,0,0,0,-14.8,0
CCOc1ccc(-c2c(C(=O)N/N=C/c3cccc(Br)c3)nnn2-c2nonc2N)cc1,0,0,0,0,0,0
Cc1c(C=Nc2ccc(S(=O)(=O)N(C)C)cc2)c(O)[nH]c(=O)c1C#N,0,0,0,0,0,0
O=C(OCCOCCN=C1NS(=O)(=O)c2ccccc21)c1ccc(F)cc1,0,0,0,0,0,0
Nn1c(SCC(=O)Nc2nccs2)nnc1-c1cccnc1,0,-,-,-,-,-
CC(C)CC1NC(=O)N(CC(=O)N2CCN(S(=O)(=O)c3ccccc3)CC2)C1=O (stereo not drawn),0,0,0,0,0,0
NC(=S)c1c(Cl)cc(C(F)(F)F)cc1Cl,0,0,0,0,0,0
COc1ccc(S(=O)(=O)N2CCOC2CNC(=O)C(=O)NCCCN2CCOCC2)cc1C (stereo not drawn),0,0,0,0,0,0
O=C(O)CCC1c2cc3c4cc2OC2Oc5cc6c(cc51)C(CCC(=O)O)c1cc5c7cc1OC(O6)c1cc6cc(c1)Oc1cc(cc(C(=O)O)c1)Oc1cc8cc(c1)C(Oc1cc(c(cc1C5CCC(=O)O)C3CCC(=O)O)OC(O4)c1cc(cc(c1)Oc1cc(cc(C(=O)O)c1)O8)Oc1cc(cc(C(=O)O)c1)Oc1cc(cc2c1)Oc1cc(cc(C(=O)O)c1)O6)O7 (stereo not drawn),-,25,0,0,0,0
O=S(=O)(Nc1ccc(Cl)cn1)c1ccc2c(c1)OCCO2,0,0,0,0,0,0
COc1ccc(C(=O)Nc2ccc(Cn3ccnc3)cc2)cc1OC,0,0,0,0,0,0
COc1cccc(NC(=O)CSc2nc3ccsc3c(=O)n2-c2ccc(C(=O)O)cc2)c1,0,0,0,0,0,0
O=C(Nc1ccccc1)C1=C[C@H](c2csc3ccccc23)C[C@H](OCc2ccc(CO)cc2)O1,0,0,0,0,0,0
Oc1c(N=NC(=S)Nc2ccccc2F)c2ccccc2n1Cc1ccccc1F,0,0,+,0,0,0
CCOC(=O)C[n+]1c(C)ccc2c1CCC2,0,0,-,0,0,0
Cc1ccc(S(=O)(=O)N2CCN(C(=O)COC(=O)CNC(=O)c3ccc(Cl)cc3Cl)CC2)c(C)c1,0,-,-,-,-,-
Cc1ccc(S(=O)(=O)CC(=O)Nc2nc(-c3ccccc3)cs2)cc1,-5,0,0,0,0,0
CN(C(=O)COC(=O)C1(C)CC1(Cl)Cl)c1c(N)n(Cc2ccccc2)c(=O)[nH]c1=O (stereo not drawn),0,-,-,-,-,-
O=[N+]([O-])c1c(Nc2ccc(O)cc2)cc(Cl)c2nonc12,-8.3,100,0,0,-6.5,0
Cc1ccc2[nH]c3c(c2c1)CCN(C)C3,0,0,0,0,0,0
CC(C)Oc1cccc(C(=O)C2CCCN(C(=O)CCn3cnnn3)C2)c1 (stereo not drawn),0,0,0,0,0,0
CCOC(=O)NNC1CC(=O)N(c2ccc(OC)cc2)C1=O (stereo not drawn),0,100,0,0,0,0
O=C(Cc1ccccc1)Nc1ccccc1Sc1ccccc1,0,0,0,0,-9.2,0
